The values below come from PubChem BioAssay (NCI).

About 83,000 compounds went through this panel and 20% of them were active in at least one assay; those are over-represented in the sample as a whole.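 Values shown are percent growth following 48 h exposure of cells in 96-well plates to a single concentration of compound; below 10 was considered active.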 Values without a mark were called inactive. Activity calls are given as the source filed them.

Among the test systems are DU-145 prostate; K-562 leukemia; MALME-3M melanoma; MDA-MB-231 breast; SF-268 CNS; SF-295 CNS; SF-539 CNS; UACC-257 melanoma.
Common to all, as to experiment: NCI-60 one-dose screen, 48 h (100 = growth as untreated, 0 = no growth, -100 = all killed)
Holding throughout (settings): 10 µM unless noted

For `N#Cc1cccc(CN2CCC3=C(C2)C(=O)N(Cc2ccc(Cl)cc2)C2=NCCN23)c1`, the growth in the experiment with DU-145 prostate is 28.5%; in the experiment with K-562 leukemia it was 23.3%; in the experiment with MALME-3M melanoma, 50.4%; in the experiment on MDA-MB-231 breast it was 31.7%; in the experiment with SF-268 CNS, 36%; with SF-295 CNS, 8.53% (active). Further, the growth with SF-539 CNS is 41.7%; in the experiment on UACC-257 melanoma it was 10.7%.
As for `CN1CCN(Cc2ccc(NC(=O)c3cncc(C#Cc4cnc5ccc(OCC(C)(C)O)nn45)c3)cc2C(F)(F)F)CC1`, the growth in the experiment on DU-145 prostate is -36.8% (active); in the experiment on K-562 leukemia, 8.57% (active); in the experiment with MALME-3M melanoma it was -67.6% (active); in the experiment with MDA-MB-231 breast it was -11.1% (active); in the experiment with SF-268 CNS it was -50.4% (active); in the experiment on SF-295 CNS, -2.58% (active). Besides, the values for the growth in the experiment with SF-539 CNS and in the experiment with UACC-257 melanoma were -83.1% (active) and -16.8% (active), respectively.
With `O=C(c1ccc(O)cc1)[C@@H]1CN[C@@]2(C(=O)Nc3ccccc32)[C@H]1c1ccc(F)cc1`, the growth in the experiment with DU-145 prostate is 111%; in the experiment with K-562 leukemia, 88%; with MALME-3M melanoma it was 98.5%; in the experiment on MDA-MB-231 breast, 93.6%; with SF-268 CNS, 97.7%; in the experiment on SF-295 CNS, 101%. Besides, the figures for the growth in the experiment on SF-539 CNS and in the experiment with UACC-257 melanoma were 93.7% and 114%, respectively.
In the case of `O=C(NNc1nc2cc(F)ccc2n2c(CN3CCCC3)ccc12)c1cnccn1`, the growth in the experiment on DU-145 prostate was 17.2%; in the experiment with K-562 leukemia, 11.1%; with MALME-3M melanoma, 37.4%; in the experiment on MDA-MB-231 breast, 31.4%; in the experiment on SF-268 CNS, 22.1%; in the experiment with SF-295 CNS it was 6.2% (active). Further, the growth in the experiment on SF-539 CNS was 1.5% (active); in the experiment on UACC-257 melanoma it was 0.872% (active).
On to `CCCCCc1ccc(S(=O)(=O)Nc2cccc(-c3csc(NC(=O)CN4CCN(C)CC4)n3)c2)cc1`, for which the growth in the experiment with DU-145 prostate is 82.4%; with K-562 leukemia it was 7.06% (active); in the experiment with MALME-3M melanoma, 45.7%; with MDA-MB-231 breast, 74.2%; in the experiment with SF-268 CNS, 78.4%; with SF-295 CNS it was 104%. The growth is 82.9% in the experiment with SF-539 CNS and 93% in the experiment with UACC-257 melanoma.
As for `O=C1Nc2ccccc2/C1=C/c1ccc(COCC2CO2)n1-c1ccc(O)cc1` (stereo not given), the growth is 111% in the experiment on DU-145 prostate; 107% in the experiment on K-562 leukemia; 62.9% in the experiment with MALME-3M melanoma; 94.9% in the experiment on MDA-MB-231 breast; 98.7% with SF-268 CNS; 109% with SF-295 CNS. Also, the growth was 96.8% with SF-539 CNS and 102% in the experiment on UACC-257 melanoma.
Turning to `C=C(C=O)[C@@H]1CC[C@]2(COC(C)=O)CC[C@]3(C)C(CC[C@@H]4[C@@]5(C)CC[C@H](OC(C)=O)C(C)(C)[C@@H]5CC[C@]43C)[C@@H]12` (stereo not given in full), the growth is -53% (active) with DU-145 prostate; 2.89% (active) with K-562 leukemia; -64.7% (active) in the experiment with MALME-3M melanoma; -32.2% (active) in the experiment with MDA-MB-231 breast; 6.02% (active) with SF-268 CNS; 0.392% (active) with SF-295 CNS. Besides, the growth in the experiment on SF-539 CNS was -50.2% (active); in the experiment with UACC-257 melanoma it was -17.2% (active).
With `NC(N)=Nc1ccc(Oc2cccc(NC(N)=Nc3ccc(Br)c(C(F)(F)F)c3)c2)cc1`, the growth in the experiment with DU-145 prostate is 72.6%; in the experiment with K-562 leukemia, 29.3%; in the experiment on MALME-3M melanoma it was 67.5%; in the experiment with MDA-MB-231 breast, 61.4%; in the experiment with SF-268 CNS, 18.8%; in the experiment on SF-295 CNS, 40.5%. Moreover, the growth in the experiment on SF-539 CNS is 39.8%; with UACC-257 melanoma it was 54.8%.
As for `CCCCCc1ccc(S(=O)(=O)Nc2cccc(-c3csc(NC(=O)CCCCCN4CCN(C)CC4)n3)c2)cc1`, the growth in the experiment with DU-145 prostate is 63.5%; in the experiment with K-562 leukemia, -35.7% (active); with MALME-3M melanoma, -67.4% (active); in the experiment with MDA-MB-231 breast it was 42.9%; in the experiment on SF-268 CNS, 67.5%; in the experiment on SF-295 CNS it was 85.8%. For the same molecule, the values for the growth with SF-539 CNS and with UACC-257 melanoma were 63% and 0.162% (active), respectively.
`COc1ccc(NC(=O)CSc2nnc(-c3ccc4nc(-c5ccc(OC)c(OC)c5)[nH]c4c3)o2)cc1OC`: the growth with DU-145 prostate is 91.3%; with K-562 leukemia it was 108%; with MALME-3M melanoma, 83.3%; in the experiment with MDA-MB-231 breast, 93.5%; in the experiment on SF-268 CNS, 93.3%; in the experiment on SF-295 CNS, 107%. In addition, the growth was 93.3% in the experiment on SF-539 CNS and 106% with UACC-257 melanoma.
For `N=c1c2cc(-c3ccccc3)oc2ncn1/N=C/c1ccc(Cl)cc1`, the growth is 38.8% in the experiment on DU-145 prostate; 78.7% in the experiment with K-562 leukemia; 38.5% in the experiment with MALME-3M melanoma; 96.3% with MDA-MB-231 breast; 76.3% in the experiment on SF-268 CNS; 93.1% with SF-295 CNS. In addition, the growth is 82.7% with SF-539 CNS and 95.1% in the experiment with UACC-257 melanoma.
`O=C(NNc1nc2cc(F)c(F)cc2n2cccc12)c1cnccn1`: the growth was 32.7% with DU-145 prostate; 15.5% in the experiment on K-562 leukemia; 49.7% with MALME-3M melanoma; 44% with MDA-MB-231 breast; 32.5% in the experiment with SF-268 CNS; 11.1% in the experiment with SF-295 CNS. Also, the growth in the experiment with SF-539 CNS is 19.9%; with UACC-257 melanoma it was 17.5%.
`CS(=O)(=O)Nc1cc(-c2ccc3ncc(C#N)c(NCc4ccccc4O)c3c2)cnc1Cl`: the growth is 19.2% in the experiment on DU-145 prostate; 22.3% with K-562 leukemia; -37.2% (active) in the experiment on MALME-3M melanoma; 6.73% (active) with MDA-MB-231 breast; 6.44% (active) with SF-268 CNS; -14.4% (active) in the experiment with SF-295 CNS. For the same molecule, the growth with SF-539 CNS was -14.5% (active); in the experiment with UACC-257 melanoma, 6.3% (active).
For the molecule `O=C(NNc1nc2cc(F)ccc2n2c(CN3CCC(O)C3)ccc12)c1cnccn1` (stereo not given), the growth in the experiment on DU-145 prostate is 24%; with K-562 leukemia, 11.8%; in the experiment on MALME-3M melanoma, 12.1%; in the experiment with MDA-MB-231 breast, 34.2%; in the experiment on SF-268 CNS, 22.6%; with SF-295 CNS it was 4.11% (active). Besides, the growth with SF-539 CNS was 10.1%; in the experiment on UACC-257 melanoma it was 7.04% (active).
On to `O=C(O)c1ccc(-n2cc(CNc3cc(F)c(F)c(F)c3)c(-c3ccc(F)cc3)n2)cc1`, for which the growth was 98.3% in the experiment on DU-145 prostate; 71.1% in the experiment on K-562 leukemia; 76.5% with MALME-3M melanoma; 95.4% in the experiment on MDA-MB-231 breast; 105% with SF-268 CNS; 72.3% in the experiment with SF-295 CNS. Also, the growth in the experiment with SF-539 CNS was 93.5%; in the experiment on UACC-257 melanoma, 105%.
